# D1 mod – D1 CRE-luciferase signal change, two-sided – cell-based, HEK293 D1, dopamine EC30, D1 allosteric modulator project, primary screen | B-score at 10 µM | D(1A) dopamine receptor (Homo sapiens), P21728 | hit rate 5.9% among 58,000 | dopamine EC30 potentiation; actives deviate in either direction | AID 641, 2007;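 active means luminescence count or its row- and column-corrected plate score outside the 99.7% band of the plate's sample wells, on either side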
# Target sequence (P21728 whole entry, looked up): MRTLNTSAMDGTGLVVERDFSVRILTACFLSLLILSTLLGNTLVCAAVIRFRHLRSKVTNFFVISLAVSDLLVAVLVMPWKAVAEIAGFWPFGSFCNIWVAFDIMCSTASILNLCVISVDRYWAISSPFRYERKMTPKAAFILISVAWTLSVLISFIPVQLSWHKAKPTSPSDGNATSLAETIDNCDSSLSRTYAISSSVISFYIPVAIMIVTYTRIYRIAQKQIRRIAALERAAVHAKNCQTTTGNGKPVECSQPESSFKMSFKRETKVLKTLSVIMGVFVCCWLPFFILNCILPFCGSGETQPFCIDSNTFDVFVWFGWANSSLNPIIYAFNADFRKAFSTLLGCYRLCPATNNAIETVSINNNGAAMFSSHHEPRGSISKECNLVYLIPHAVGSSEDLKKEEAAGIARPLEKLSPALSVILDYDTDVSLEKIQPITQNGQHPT
# BAP1 inh – inhibitors of BAP1 deubiquitinase, primary screen, biochemical, Ub-AMC fluorescence, kinetic | Ubiquitin carboxyl-terminal hydrolase BAP1 (Homo sapiens), Q92560 | recombinant BAP1, Ub-AMC hydrolysis fluorescence kinetic; stronger effect = lower value | calls only at 20 µM | hit rate 0.48% among 72,000 | AID 436, 2006;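 active means activity remaining at or below 50% of control, provided the compound also passes the data quality filters; inactive means the rest, including low values that fail the filters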
# hDAT+cocaine – changed hDAT dopamine uptake under cocaine IC80, either direction, primary screen, cocaine antagonist project, cell-based, LLC-PK1 hDAT, [14C]-dopamine uptake, MLSMR | Sodium-dependent dopamine transporter (Homo sapiens), Q01959 | B-score at 10 µM | hit rate 1.3% among 110,000 | LLC-PK1 hDAT cells, [14C]-dopamine uptake with cocaine IC80; actives deviate in either direction;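 active means Z score or B-score, a plate-position-corrected score, falls beyond the plate's 99.7% confidence bounds, in either direction; inactive means both scores lie inside the 99.7% bounds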
# D1 PAM confirm – D1 receptor positive allosteric modulators, retest, confirmation, cell-based, HEK293 D1, CRE-luciferase, duplicate | dopamine EC30 potentiation; stronger effect = higher value | hit rate 88% among 2,200 | shares compounds with D1 mod | AID 642, 2007 | luminescence at 10 µM;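 active means luminescence in either of two replicates above the same-plate mean plus 3 SD of the low-dose dopamine control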
# D1 no dopamine – D1 receptor agonism without dopamine, confirmation, mechanism study for D1 allosteric modulator project, cell-based, HEK293 D1, CRE-luciferase, secondary assay 1; AID 646, 2007; luminescence, no dopamine; stronger effect = higher value; hit rate 0.8% among 1,900; luminescence at 10 µM; shares compounds with D1 mod; in the data active means luminescence above about 3900
# Isoprot counter – alters isoproterenol CRE-luciferase response in HEK293 cells | shares compounds with D1 mod | HEK293 D1 CRE-luciferase, isoproterenol EC30 counter-screen; stronger effect = higher value | luminescence at 10 µM | hit rate 63% among 2,200;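 active means luminescence in either replicate above plate mean of wells with a partly effective reference agonist dose plus 3 SD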;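 further: isoproterenol raises cAMP through native beta-adrenoceptor Gs so signal bypasses D1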
# A number is an active result; i = inactive; nt = no result given. This excerpt belongs to a sample that is enriched for hits.
SMILES,D1 mod,BAP1 inh,hDAT+cocaine,D1 PAM confirm,D1 no dopamine,Isoprot counter
COc1ccc2c(c1)sc1nc(-c3cc4ccccc4oc3=O)cn12,nt,i,nt,nt,nt,nt
COc1cc(CN2CCN(S(=O)(=O)c3ccc(NC(C)=O)cc3)CC2)cc(OC)c1O,i,i,i,nt,nt,nt
C=C(C)COc1ccc(-c2[nH]ncc2Oc2cccc(OC)c2)c(O)c1,i,i,i,nt,nt,nt
CCOC(=O)c1c(C)nc(-c2ccccc2)nc1N,4.1,i,i,8680,i,3172
CCOC(=O)c1c(NC(=O)c2ccc(C(=O)c3ccccc3)cc2)sc2c1CCCC2,nt,i,nt,nt,nt,nt
CCOc1ncccc1C(=O)OCc1nnc(-c2ccccc2)o1,4.1,i,i,13008,i,i
Cc1onc(-c2ccccc2)c1C(=O)Nc1ccc2c(c1)OCO2,4.99,i,i,11760,i,i
Cc1ccc(NC(=O)c2ccc(-c3nn(C)c(=O)c4ccccc34)cc2)cc1,nt,nt,i,nt,nt,nt
O=c1[nH]cc(-n2c(=O)c3ccccc3c3ccccc3c2=O)c(=O)[nH]1,nt,i,nt,nt,nt,nt
N#CC1=C(N)C(C#N)(C#N)C(c2ccc[nH]2)C2CCCC=C12 (centres undefined),2.8,i,i,i,i,i
O=C1c2ccccc2NC(c2ccc(Br)cc2)N1c1ccc(Cl)cc1 (centres undefined),nt,i,nt,nt,nt,nt
CCOC(=O)C1CCCN(c2nc3ccccc3nc2C(C#N)C(=O)OCC)C1 (centres undefined),3,i,i,8656,i,i
COc1ccccc1CNC(=O)c1cnn2c(C(F)F)cc(C)nc12,nt,nt,i,nt,nt,nt
CCOc1ccccc1NC(=O)CSc1ncnc2c1oc1ccccc12,3.6,i,i,6488,i,3352
COC(=O)c1ccc(Oc2cc(C)nc(SC)n2)cc1,5.3,nt,i,15492,i,3488
CC(=O)NC1Sc2ccccc2N=C1c1ccccc1 (centres undefined),6.1,i,i,7472,nt,i
COc1ccc(-c2nc(C)ncc2-c2csc(C)n2)c(O)c1,nt,nt,i,nt,nt,nt
O=C(Cc1ccc(Cl)cc1)Nc1nc2ccccc2[nH]1,nt,nt,i,nt,nt,nt
CCN1C(=O)c2cccc3c(S(=O)(=O)N4CCCC4)ccc1c23,nt,i,nt,nt,nt,nt
COc1ccc(C2C3=C(CC(C)(C)CC3=O)Nc3ccccc3N2C(=O)c2ccc(Br)cc2)cc1 (centres undefined),nt,i,nt,nt,nt,nt
O=C(Nc1cccc2ccccc12)c1sc2cccc(Cl)c2c1Cl,nt,i,nt,nt,nt,nt
O=c1cc(CO)oc(CN2CCN(c3ccccc3)CC2)c1O,3.1,i,i,i,i,i
O=C1c2ccc(Oc3cccc([N+](=O)[O-])c3)cc2C(=O)N1c1c[nH]c(=O)[nH]c1=O,nt,i,nt,nt,nt,nt
O=c1c(-c2cc3ccccc3o2)coc2cc(O)ccc12,nt,i,nt,nt,nt,nt
c1ccc(OCc2nn3c(-c4ccncc4)nnc3s2)cc1,i,i,i,nt,nt,nt
SMILES,D1 mod,BAP1 inh,hDAT+cocaine,D1 PAM confirm,D1 no dopamine,Isoprot counter
Cc1ccc(C)c(NC(=O)CC(C)Cc2ccc(Cl)cc2)c1 (centres undefined),nt,i,nt,nt,nt,nt
Cc1cc2c(cc1C)NC(c1ccc([N+](=O)[O-])o1)C1=C(CC(C)(C)CC1=O)N2 (centres undefined),nt,i,nt,nt,nt,nt
CC1(C)Cc2c(C#N)c(N)sc(=S)c2CS1,i,i,i,nt,nt,nt
CCOc1cccc2cc(C(=O)Nc3cc(C)on3)c(=O)oc12,2.6,nt,i,i,i,i
COC(=O)c1c(NC(=O)c2ccc(Cl)c([N+](=O)[O-])c2)sc2c1CCC(C)C2 (centres undefined),nt,i,nt,nt,nt,nt
CC(=O)Nc1ccc(NC(=O)c2ccccc2N(C)S(C)(=O)=O)cc1,i,i,i,nt,nt,nt
Cc1cc(C)n(-c2nc3ccccc3c(=O)n2OC2CCCCC2)n1,i,i,i,nt,nt,nt
COC(=O)c1sc2nc(-c3ccccc3)c3c(c2c1N)CCCC3,nt,nt,i,nt,nt,nt
COc1ccccc1-c1nnc(SCC(=O)N2CCC(C)CC2)o1,3.1,i,i,i,nt,i
COc1cc2c(cc1OC)C1=C(C#N)CCC(=NC(=O)c3ccc(Cl)cc3)N1CC2,nt,nt,i,nt,nt,nt
CCOc1ccc(-c2nnc(-c3ccccc3)o2)cc1,nt,nt,i,nt,nt,nt
COc1cc(C2CC(=O)NC3=C2C(=O)CC(C)(C)C3)ccc1O (centres undefined),i,i,i,nt,nt,nt
COc1ccc2c(c1)C1=NN(C(C)=O)C(c3ccc(F)cc3)C1CC2 (centres undefined),nt,i,nt,nt,nt,nt
COc1cc(OC)cc(C(=O)NCc2n[nH]c(=S)n2-c2ccc(Br)cc2)c1,nt,i,nt,nt,nt,nt
O=C(Nc1ccc2oc(-c3ccc(Br)cc3)nc2c1)c1ccc(Cl)cc1,nt,i,nt,nt,nt,nt
COC(=O)c1cc(NC2c3ncccc3C(=O)N2Cc2ccccc2)cc(C(=O)OC)c1 (centres undefined),19,i,i,20824,i,5104
O=C(Nc1c[nH]c(=O)[nH]c1=O)c1ccc2c(c1)C(=O)N(C1CCCCC1)C2=O,nt,i,nt,nt,nt,nt
COc1ccc(CCN(C)C(=O)N2CCOCC2)cc1OC,i,i,i,nt,nt,nt
COc1nc(NCc2ccco2)nc(N2CCC(C)CC2)n1,10,i,i,15736,i,4404
N#Cc1nc(-c2cccs2)oc1NCc1ccc2c(c1)OCO2,16,i,i,19192,i,6468
CSc1nnc2n(-c3ccccc3)c(=O)c3c4c(sc3n12)CCC4,17,i,i,18696,i,5104
C=CCSc1nnc2n(-c3ccccc3OC)c(=O)c3c4c(sc3n12)CCC4,5.7,i,i,11688,i,i
COc1ccc(CN2CCN(S(=O)(=O)c3ccccc3)CC2)c(OC)c1,4.4,i,i,6876,i,i
Cc1ccc(CNc2oc(-c3ccco3)nc2C#N)cc1,27,nt,nt,18284,i,5916
O=C(Nc1ccc(Cl)cn1)c1ccc(I)cc1,nt,i,nt,nt,nt,nt
SMILES,D1 mod,BAP1 inh,hDAT+cocaine,D1 PAM confirm,D1 no dopamine,Isoprot counter
O=C(c1cccc2ccccc12)N1CCN(CC2CC=CCC2)CC1 (centres undefined),4.6,i,i,i,i,i
CNc1nc(OC)nc(N2CCOCC2)n1,6,i,i,19816,i,4052
Cc1cc2n(n1)C(c1ccsc1)Nc1ccccc1-2 (centres undefined),14.3,nt,i,15520,nt,3220
O=C(c1ccncc1)N1CCN(C(=O)c2cccc3ccccc23)CC1,i,i,i,nt,nt,nt
O=C(Cn1cnc([N+](=O)[O-])n1)Nc1cccc(Cl)c1,nt,i,nt,nt,nt,nt
COc1ccc(CN2C(=O)c3cccnc3C2Nc2cc(Cl)ccc2OC)cc1 (centres undefined),12,i,i,26704,i,6624
COc1cccc(C(=O)Nc2ccc(Cl)c([N+](=O)[O-])c2)c1,nt,i,nt,nt,nt,nt

# Assay outcomes deposited in PubChem by several laboratories.
